# Assay outcomes: PubChem BioAssay, National Center for Advancing Translational Sciences (NCATS)
# HP1b chromo inh = HP1-beta chromodomain-methylated histone interaction inhibition. AlphaScreen HP1-beta / biotin-H3K9me3 peptide binding. Potency, µM (series often up to 114 µM), for inactives: at the highest dose activity change, negative = inhibition, most hits filed as inhibitors. hit rate 0.56% among 390,000. AID 540317; note: potency is the fitted concentration of half-maximal effect; nearly all actives have a fitted effect of over 70% in size
#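 AlphaScreen: HP1-beta (50 nM) preformed 30 min with biotin-H3(1-18)K9me3 peptide (50 nM) in PBS pH 7.4, 0.01% Tween-20. Compound added for 30 min at RT, then streptavidin donor/nickel chelate acceptor beads (10 ug/mL) for 30 min.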
# Six1-Eya2 blk = blocks human Six1 binding to Eya2; activity change, % (test concentration not listed); hit rate 0.56% among 360,000; AlphaScreen GST-Six1/His-Eya2 binding, biochemical; hits give low values; in the data active = activity change below about -65%; inconclusive = mostly about -30% to -63%; note: % is set by controls: 0 for no effect and ±100 for the full control effect
#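 Compounds are tested against tagged Six1 and Eya2 proteins bridged by glutathione donor and nickel acceptor beads; after a one-hour incubation at 37 °C without light, AlphaScreen emission is recorded.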
# BAZ2B inh = BAZ2B (human) inhibition. AlphaScreen BAZ2B-H3K14Ac peptide displacement. Potency, µM (titrated, usually from 114 µM), for inactives: at the highest dose activity change, negative = inhibition, actives largely listed as inhibitors. hit rate 4.4% among 360,000; note: potency is the fitted concentration of half-maximal effect; % is set by controls: 0 for no effect and ±100 for the full control effect; nearly all actives have a fitted effect of over 60% in size
#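 AlphaScreen luminescence quantifies BAZ2B engagement of H3K14Ac peptide; the protein and biotinylated peptide are both at 50 nM final, buffer PBS pH 7.4 with 0.01% Tween-20, all steps at room temperature.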
# CtBP-E1A inh = inhibitors of CtBP/E1A interaction | AlphaScreen GST-E1A/His-CtBP binding, 1536-well; hits give low values | activity change, % (no concentration beside the values) | hit rate 0.49% among 340,000; in the data active = activity change below about -65%; inconclusive = mostly about -30% to -63%; note: % is set by controls: 0 for no effect and ±100 for the full control effect
#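 Steps: dispense buffer (Tris pH 8.0, NaCl 300 mM, TCEP 1 mM, BSA, Tween 20); add 5X protein mix (GST-E1A, His-CtBP, 125 nM each); pin 23 nL compound; 2 h at 37 °C, dark; add 5X beads (50 ug/mL); 1 h; read.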
# JMJD2A Tudor = inhibitors of human JMJD2A Tudor domain. hit rate 4.4% among 390,000. Potency, µM (top dose mostly 114 µM), inactives show top-dose activity change, negative = inhibition, most hits filed as inhibitors. O75164. AID 504339. AlphaScreen JMJD2A-Tudor / H3K4me3 peptide binding; note: potency is the fitted concentration of half-maximal effect; % is set by controls: 0 for no effect and ±100 for the full control effect; nearly all actives have a fitted effect of over 50% in size
# Target sequence (O75164 whole entry, looked up, the tested form may be a part): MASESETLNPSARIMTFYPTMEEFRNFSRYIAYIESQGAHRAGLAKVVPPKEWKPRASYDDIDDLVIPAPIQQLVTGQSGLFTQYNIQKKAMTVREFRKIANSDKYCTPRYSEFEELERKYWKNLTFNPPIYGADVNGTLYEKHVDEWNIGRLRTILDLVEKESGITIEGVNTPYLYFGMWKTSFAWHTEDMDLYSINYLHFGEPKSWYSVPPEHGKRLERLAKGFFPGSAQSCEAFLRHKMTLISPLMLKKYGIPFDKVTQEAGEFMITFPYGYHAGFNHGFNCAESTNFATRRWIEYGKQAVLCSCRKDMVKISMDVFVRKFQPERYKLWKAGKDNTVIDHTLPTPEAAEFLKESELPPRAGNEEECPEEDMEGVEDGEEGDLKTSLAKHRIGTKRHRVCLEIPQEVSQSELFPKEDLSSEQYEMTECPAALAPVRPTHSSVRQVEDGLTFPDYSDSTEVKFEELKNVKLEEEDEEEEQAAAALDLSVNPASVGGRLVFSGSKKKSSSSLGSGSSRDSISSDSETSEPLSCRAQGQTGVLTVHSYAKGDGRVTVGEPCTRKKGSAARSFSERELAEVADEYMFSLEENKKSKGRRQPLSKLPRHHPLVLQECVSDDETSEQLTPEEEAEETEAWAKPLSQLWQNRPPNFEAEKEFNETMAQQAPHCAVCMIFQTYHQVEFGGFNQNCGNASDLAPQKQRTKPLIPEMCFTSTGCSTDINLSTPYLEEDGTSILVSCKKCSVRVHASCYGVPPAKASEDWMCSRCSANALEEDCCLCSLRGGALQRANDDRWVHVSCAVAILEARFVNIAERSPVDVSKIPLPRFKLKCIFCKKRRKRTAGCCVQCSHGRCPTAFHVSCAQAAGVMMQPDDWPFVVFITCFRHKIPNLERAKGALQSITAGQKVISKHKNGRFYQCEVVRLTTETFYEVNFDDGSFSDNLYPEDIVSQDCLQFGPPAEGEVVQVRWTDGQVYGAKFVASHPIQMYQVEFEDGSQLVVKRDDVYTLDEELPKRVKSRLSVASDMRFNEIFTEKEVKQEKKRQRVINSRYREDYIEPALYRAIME
# G9a inh = G9a (human) methyltransferase inhibition. AID 504332. Potency, µM (doses to about 102 µM), for inactives: top-dose activity, negative = inhibition, actives largely listed as inhibitors. G9a H3K9 monomethylation, AlphaScreen, 2 h. Q96KQ7. hit rate 8.8% among 350,000; note: potency is the fitted concentration of half-maximal effect; % is set by controls: 0 for no effect and ±100 for the full control effect; nearly all actives have a fitted effect of over 75% in size
#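 AlphaScreen read-out: biotin-H3K9 peptide (500 nM) methylation by 20 nM enzyme with 20 uM SAM, 2 h at room temperature after 15 min compound preincubation; anti-monomethyl H3K9 antibody plus donor/acceptor beads, 10 min dark.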
# An asterisk follows results filed as active; ? = inconclusive; · = not tested or not shown; ! = not active in a repeat; [ ] = another dose, or the depositor's remark. Rows were chosen to be rich in hits. Some 10% of all compounds tested hit in one or more screens of this group. Unless noted, calls come from the whole dose curve; as a rule, active = well fitted inhibition curve with a large enough effect; inconclusive = small, poorly fitted or top-dose-only effect; inactive = no such curve, though single readings can be large or run the other way.
SMILES,HP1b chromo inh,Six1-Eya2 blk,BAZ2B inh,CtBP-E1A inh,JMJD2A Tudor,G9a inh
COc1ccc(Cl)cc1NC(=O)CSc1nc2c([nH]c3ccccc32)c(=O)n1-c1ccccc1,6%[57 µM],·,-16%,·,-17%,-26%[59 µM]
O=C(CSc1nnnn1-c1ccc(F)cc1)NC1CCCCC1,?,1,5%,3,79µM*,-13%[12.7 µM]
CC(C)CCn1c(=O)c2ccccc2n2c(=S)[nH]nc12,71µM*,-24,45µM*,-8,3.5µM*,1.4µM*
Cc1ccc(NC(=O)/C=C/c2ccc(C)o2)c(C)c1,?,·,79µM*,·,?,11µM*
CCOc1ccc(C(=O)NCC(=O)OCCCOC(=O)CNC(=O)c2ccc(OCC)cc2)cc1,28%,-1,-1%,5,-4%,42%
Cc1ccc(S(=O)(=O)n2ccc3c(OCCOCCSCC(NC(=O)OC(C)(C)C)C(=O)O)cccc32)cc1 (stereo not drawn),-8%,1,50µM*,-2,-33%,-9%[12.7 µM]
O=C(O)C1C2C=CC(O2)C1C(=O)Nc1ccccc1C(F)(F)F (stereo not drawn),79µM*,-4,-6%,11,79µM*,3.2µM*
COC(=O)c1ccccc1NC(=O)c1cc(CN2CCOCC2)on1,72%,·,1%,·,-16%,5%[59 µM]
CCNC(=O)NC(=O)C(C)Sc1nnc(COc2ccccc2Cl)o1 (stereo not drawn),63%,-2,?,3,?,18µM*
COc1cc(-c2cc(OC)c3c(C)oc(C)c3c(=O)c2)ccc1OC(=O)c1ccc(C)cc1,23%,·,-31%,·,-34%,-28%[59 µM]
CC1CC(C)CN(S(=O)(=O)c2ccc(C(=O)Nc3nnc(-c4cccs4)o3)cc2)C1 (stereo not drawn),35%,-8,?,-3,-26%,-5%[59 µM]
CN(C)C(=O)c1ccc(-c2cc(Nc3ccccc3)ncn2)cc1,·,·,·,·,·,-3%[0.501 µM]
CCOC(=O)c1cccc(Nc2cc(-c3ccccc3)ncn2)c1,?,·,50µM*,·,-1%,16µM*
O=C(O)c1ccc(N/N=C/c2cn(Cc3ccccc3F)c3ccccc23)cc1,-16%,-6,40µM*,0,56µM*,2%[12.7 µM]
CN(C)CC(=O)N1CCc2ccccc2C1,-33%,2,50µM*,-2,11µM*,?
Cc1nnc(N/N=C/C(C)c2ccccc2)[nH]c1=O (stereo not drawn),28%,-21,-25%,-20,0.89µM*,?
NC(=O)CC[C@@H]1NC(=O)[C@H](Cc2ccc(O)cc2)NC(=O)c2cc([N+](=O)[O-])cc(F)c2OCC[C@@H](C(N)=O)NC1=O,6%,-9,-11%,-15,-25%,?
O=C(CC1(O)C(=O)Nc2ccccc21)c1cccc(-n2cccc2)c1 (stereo not drawn),0%,-3,50µM*,-17,?,?
CCCN1C(=O)C2(c3ccccc31)c1c(oc3cc(C)c(C)cc3c1=O)C(=O)N2CCCOC (stereo not drawn),3%,·,-1%,·,-23%,-1%[59 µM]
CCOC(=O)c1nc(Nc2cccc(C)c2)c2ccccc2n1,5%,-16,7%,1,50µM*!,10%
Cc1ccc(NC(=O)c2nnn(Cc3cccc(C(F)(F)F)c3)c2N)c(C)c1,36%,·,4%,·,-7%,9%[59 µM]
CC1CCC(NC(=O)c2ccc(CS(=O)(=O)c3c(Cl)cccc3Cl)o2)CC1 (stereo not drawn),23%,·,-13%,·,-14%,8%[59 µM]
c1ccc(SSc2ccccn2)nc1,?,11,·,2,4µM*,·
COc1ccccc1CNC(=O)CSc1ccc(-c2ccccn2)nn1,23%,-67*,8.9µM*,·,32µM*,8%
CN(C)c1ccc(S(=O)(=O)c2ccc(Cl)cc2)cc1,34%,-1,-3%,6,2%,-1%
SMILES,HP1b chromo inh,Six1-Eya2 blk,BAZ2B inh,CtBP-E1A inh,JMJD2A Tudor,G9a inh
N#CC1(C#N)C2=C(CCCC2)NC(c2ccccc2)C1(C#N)C#N (stereo not drawn),·,·,50µM*,·,·,18µM*
CCOC(=O)C1C(c2cc(OC)c(O)c(OC)c2)NC(=S)NC1(O)C(F)(F)F (stereo not drawn),40%,0,-6%,0,-1%,-16%[59 µM]
COc1cccc(-c2nc3c(c(SCC(=O)N4CCOCC4)n2)Cc2c(CO)cnc(C)c2O3)c1,19%,-20,?,-15,?,14µM*
c1cc(CNc2ccc(N3CCOCC3)cc2)ccn1,-15%,-6,?,-5,-34%,40µM*
O=C(/C=C/c1ccncc1)c1ccc(NC(=O)c2ccccc2F)cc1,-2%[57 µM],12,50µM*,0,56µM*,14µM*
CCc1cccc(C)c1NC(=O)CN1C(=O)c2cccc3cccc1c23,48%,·,11%[57.1 µM],·,2%,-6%[59 µM]
COc1cc(O)c(C(CCN2CCCC(C)C2)c2ccc(N(C)C)cc2)c(OC)c1 (stereo not drawn),?,?,40µM*,?,25µM*,?
CCOc1ccc(NC(=O)C/C(C)=N/NC(=O)c2cnccn2)cc1,33%,-16,?,-10,-1%,6%[0.501 µM]
COc1ccc2nc(NNC(=O)c3cc(=O)c4ccccc4o3)sc2c1,?,-9,50µM*,-12,56µM*,8.9µM*
O=C(Nc1ccc2c(c1)ncn2C1CCCCC1)c1ccco1,45%,1,-8%,5,-6%[57.1 µM],32µM*
CCOC(=O)C1CCCCN1Cc1cc(OC)ccc1OC (stereo not drawn),?,0,?,3,18µM*,13µM*
CCc1ccccc1NC(=O)c1cc(-c2ccc(OC)cc2)on1,36%,5,0%,·,-10%,3%
Cc1cc(-c2cccs2)n[nH]1,20%,14,7%,4,1%,10%[12.7 µM]
COc1ccc(C(C)=O)cc1COc1ccc(F)cc1,132%,17,-1%,·,28%,42%
CC1=CC2=NC(=O)/C(=C\c3cccn3CCOc3cccc(C)c3)C(=N)N2O1,-23%,-18,-38%,-19,?,3%[59 µM]
CCc1cc(C(=O)OC)c(NC(=O)CCC(=O)O)s1,?,1,8%,11,-12%,14µM*
Cc1cccc(C(=O)Nc2cccc(C(=O)OCc3cc(=O)n4ccsc4n3)c2)c1,-4%,·,-2%,·,-15%,-32%[59 µM]
Cc1onc(-c2ccccc2Cl)c1C(=O)Nc1ccc(-n2nncc2C(C)(C)C)cc1,11%,1,-3%,5,-14%,-50%
CC(C)(C)C(=O)Nc1ccc2c(c1)C(=O)C(=O)c1ccccc1-2,42%,·,·,·,5%,·
